RORg inh = ROR gamma (mouse) transcription inhibition. 310,000 tested, 5.4% active. AID 2551. Potency, µM (highest dose often 53.6 µM), hits mostly inhibitors. Drosophila S2 Gal4-RORgamma UAS-luciferase reporter, 20 h. P51450; note: nearly all actives have a fitted effect of over 60% in size
Target sequence (P51450 whole entry, looked up, the tested form may be a part): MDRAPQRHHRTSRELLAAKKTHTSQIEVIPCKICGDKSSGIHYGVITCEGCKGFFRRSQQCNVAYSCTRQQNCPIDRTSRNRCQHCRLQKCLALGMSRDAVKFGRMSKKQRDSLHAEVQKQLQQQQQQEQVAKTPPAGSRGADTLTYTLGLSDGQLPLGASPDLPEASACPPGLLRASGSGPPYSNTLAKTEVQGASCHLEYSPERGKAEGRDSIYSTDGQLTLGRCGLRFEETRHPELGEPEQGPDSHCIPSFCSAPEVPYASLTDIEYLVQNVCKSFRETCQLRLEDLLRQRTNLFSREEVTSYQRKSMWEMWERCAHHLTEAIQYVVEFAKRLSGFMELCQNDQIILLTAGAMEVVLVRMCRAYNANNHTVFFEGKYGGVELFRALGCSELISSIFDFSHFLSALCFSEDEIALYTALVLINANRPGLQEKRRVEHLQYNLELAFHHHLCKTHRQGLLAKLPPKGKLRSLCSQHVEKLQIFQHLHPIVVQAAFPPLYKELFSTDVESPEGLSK
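A Gal4/UAS one-hybrid system in insect cells: metallothionein-promoter Gal4–ROR gamma fusion plus Photinus luciferase reporter. Copper sulfate 700 uM final, 20 hr ambient incubation, luminescent detection after 10 min with reagent.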
VP16 counter = counter-screen for ROR gamma inhibitors: Gal4-VP16 reporter; Drosophila S2 Gal4-VP16 UAS-luciferase, luminescence, 20 h; Potency, µM (doses to about 53.6 µM), hits mostly inhibitors; 310,000 tested, 3.5% active;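 note: Gal4-VP16 expression switched on by copper sulfate through the metallothionein promoter; nearly all actives have a fitted effect of over 50% in size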
KinaseGlo FLuc = counter-screen: inhibitors of Kinase-Glo firefly luciferase | Q27757 | Kinase-Glo luciferase, ATP luminescence, 8 min | Potency, µM (series often up to 38.3 µM), actives largely listed as inhibitors | 200,000 tested, 0.28% active; note: nearly all actives have a fitted effect of over 60% in size
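Light output from Kinase-Glo luciferase with luciferin and 10 uM ATP in 50 mM imidazole pH 7.2, KCl, MgCl2, Tween 20, BSA; compound pin-delivered, 8-min ambient incubation, then luminescence read.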
Each line names hits and unclear results; the compound was inactive in the other large screens; ! = not confirmed by another sample. Shown are actives, neighbours in structure and some others; about 6.2% of the full set was active somewhere. Calls come from the whole dose curve; as a rule, active = well fitted curve in the direction sought with a large enough effect; inconclusive = small, poorly fitted or top-dose-only effect, or another doubt; inactive = no such curve, though single readings can be large; an effect the other way counts as inactive or inconclusive.

COc1cc(C=C2C(=O)NC(=O)NC2=O)ccc1OCc1ccc([N+](=O)[O-])cc1	none
CCC(=O)OC1CCC2C3CCc4cc(O)ccc4C3CC[C@]12C (some centres not stated)	RORg inh inconclusive, VP16 counter inconclusive
CCCCCCC(C)(C)c1ccc([C@@H]2C[C@H](O)CC[C@@H]2CCCO)c(O)c1	RORg inh inconclusive, VP16 counter inconclusive
O=C(Nc1ncc(Cc2ccccc2)s1)C1=NCCN1	RORg inh 2µM, VP16 counter inconclusive
O=c1c2ccccc2nc(/C=C/c2ccc3c(c2)OCO3)n1-c1cccc(O)c1	none
O=[As](O)(O)c1ccc(N=Nc2ccc([As](=O)(O)O)cc2)cc1	none (no result: RORg inh, VP16 counter)
C/C=C(/C)C(=O)O[C@H]1C(C)=C2C([C@@H]1OC(=O)CCCCCCC)[C@@](C)(OC(C)=O)C[C@@H](OC(=O)CCC)[C@@]1(O)[C@H]2OC(=O)[C@@]1(C)O (some centres not stated)	none (no result: RORg inh, VP16 counter)
COc1cc2c(cc1OC)-c1c(O)c(OC)cc3c1[C@H](C2)N(C)CC3	none
O=c1[nH]c2sccc2c2ccccc12	none (no result: KinaseGlo FLuc)
C[C@@]12CCC3C(CCC4=CC(=O)CC[C@]43C)C1CCC2O (some centres not stated)	none
COc1ccc(OCC(=O)N2CCN(Cc3ccc4c(c3)OCO4)CC2)cc1	none
CCCn1c(C(=O)c2ccccc2)nc2ccccc21	none
Nc1ncnc2c1ccn2[C@@H]1O[C@H](CO)[C@@H](O)[C@H]1O	RORg inh 0.63µM, VP16 counter 1.1µM (no result: KinaseGlo FLuc)
CCCCCCCCCCCCCl	none (no result: KinaseGlo FLuc)
c1ccc2c(c1)CCNC2	none (no result: KinaseGlo FLuc)
[O-][Br+2]([O-])O	none (no result: KinaseGlo FLuc)
Nc1ncnc2c1ncn2[C@@H]1O[C@@H]2CO[P@](=O)(S)O[C@H]2[C@H]1O	none
COc1ccc(/C=C/C(=O)N2CC3C[C@@H](C2)Cn2c3cccc2=O)cc1OC	none
CCOP(=S)(OCC)Oc1ccc(Cl)cc1Cl	none (no result: KinaseGlo FLuc)
CC(C)[C@@]1(NC(=O)[C@@H]2C[C@@H]3c4cccc5[nH]cc(c45)C[C@H]3N(C)C2)O[C@@]2(O)[C@@H]3CCCN3C(=O)[C@H](Cc3ccccc3)N2C1=O	RORg inh 2.8µM!, VP16 counter inconclusive
C=C(C)[C@]12C[C@@H](C)[C@@]34O[C@](Cc5ccccc5)(O[C@@H]1[C@@H]3C=C(COC(=O)Cc1ccc(O)c(OC)c1)C[C@]1(O)C(=O)C(C)=C[C@@H]41)O2	VP16 counter inconclusive
C[CH2][Hg][S]c1ccccc1C(=O)O	RORg inh 1.1µM, VP16 counter 0.63µM
CCOC(=O)CCN(SN(C)C(=O)Oc1cccc2c1OC(C)(C)C2)C(C)C	none (no result: KinaseGlo FLuc)
CCCCCC1C(=O)O[C@H](C)[C@@H](NC(=O)c2cccc(NC=O)c2O)C(=O)OC(C)C1OC(=O)CC(C)C (some centres not stated)	RORg inh 0.005µM, VP16 counter 11µM
c1cc2c(cc1[C@H]1OC[C@@H]3[C@H]1CO[C@H]3c1ccc3c(c1)OCO3)OCO2	none
COc1cc(/C=C(/C)[N+](=O)[O-])ccc1OCc1ccccc1Cl	RORg inh 4µM, VP16 counter inconclusive
C[C@H]1CO1	none (no result: KinaseGlo FLuc)
O=C(NCc1ccc(C(=O)N2CCC3(CC2)OCCO3)cc1)c1ccc2c(c1)OCO2	none
COC(=O)C(O)(c1ccc(NC(=S)NC(=O)c2ccc(Cl)cc2Cl)c(C)c1)C(F)(F)F (configuration not stated)	RORg inh 8.9µM, VP16 counter inconclusive
O=C1NC(=S)NC(=O)C1=Cc1cccn1-c1ccc(O)cc1	RORg inh 2.8µM, VP16 counter 8.9µM
CC1C(=O)OC2O[C@]3(C)CC[C@H]4C(C)CCC1[C@]24OO3 (some centres not stated)	none
CC(=O)Nc1c2sscc-2n(C)c1=O	RORg inh 0.4µM, VP16 counter 0.25µM
COc1ccc(CC2NC[C@H](O)[C@H]2OC(C)=O)cc1 (some centres not stated)	RORg inh 0.63µM, VP16 counter 0.79µM
CNC(=O)N(C)c1ccc(C(O)(C(=O)OC)C(F)(F)F)cc1 (configuration not stated)	none (no result: KinaseGlo FLuc)
Cc1cc(C)cc(N2C(=O)NC(=O)/C(=C\c3cccn3-c3ccc(Cl)cc3)C2=O)c1	RORg inh inconclusive, VP16 counter inconclusive
CC(C)OC(=O)C(O)(c1ccc(Cl)cc1)c1ccc(Cl)cc1	none (no result: KinaseGlo FLuc)
COc1ccc(C[C@H]2NC[C@H](O)[C@@H]2OC(C)=O)cc1	RORg inh inconclusive, VP16 counter 35µM
C#CCOS(=O)OC1CCCCC1Oc1ccc(C(C)(C)C)cc1 (configuration not stated)	RORg inh inconclusive
Cc1cc(C)cc(N2C(=O)NC(=O)/C(=C\c3cccn3-c3ccccc3)C2=O)c1	VP16 counter inconclusive
